# According to article PMC7862700, “An all-to-all approach to the identification of sequence-specific readers for epigenetic DNA modifications on cytosine”:
# How the values were obtained:
# Test in all cases: DAPPL (digital affinity profiling via proximity ligation, sequencing); 10 mM Tris-HCl pH 7.5, 50 mM NaCl, 1 mM DTT, 4% glycerol, room temperature, 30 min; GST-TFs on glutathione beads, 16-mer random dsDNA library, 0.1% formaldehyde crosslink after washing; high values mean tight binding
# FEV = molecular target: T1, FEV (Homo sapiens, UniProt Q99581 1-238); conditions: protein: recombinant; tags: N-terminal GST; dsDNA, one strand shown
# T1 sequence: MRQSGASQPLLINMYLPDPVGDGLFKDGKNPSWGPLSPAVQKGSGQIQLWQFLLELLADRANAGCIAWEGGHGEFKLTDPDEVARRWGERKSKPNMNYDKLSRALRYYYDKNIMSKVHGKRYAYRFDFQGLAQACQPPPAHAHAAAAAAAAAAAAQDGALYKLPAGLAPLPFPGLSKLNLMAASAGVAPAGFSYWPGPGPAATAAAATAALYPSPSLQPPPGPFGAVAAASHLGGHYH
# Summary of the method: (§1)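 Human transcription factors were made in yeast as GST fusions, captured on glutathione beads and barcoded with DNA. With a tag-only sample included, the pool was incubated with 200 nmole of a random double-stranded 16-mer DNA library in Tris/NaCl/DTT/glycerol buffer at room temperature for 30 min, then crosslinked with 0.1% formaldehyde after washing, ligated by proximity, amplified and sequenced. For binding signal, each hexamer's read frequency for a factor is divided by its frequency for the tag-only sample.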
# ETV5 = ETV5 (Homo sapiens, UniProt P41161 1-510); conditions: protein: recombinant; tags: N-terminal GST; dsDNA, one strand shown
# Summary of the method: as §1
# HSF1 = HSF1 (Homo sapiens, UniProt Q00613 1-529); conditions: protein: recombinant; tags: N-terminal GST; chain copies: 3; dsDNA, one strand shown
# Summary of the method: as §1
# SPIC = molecular target: T2, SPIC (Homo sapiens, UniProt Q8N5J4 1-248); conditions: protein: recombinant; tags: N-terminal GST; dsDNA, one strand shown
# T2 sequence: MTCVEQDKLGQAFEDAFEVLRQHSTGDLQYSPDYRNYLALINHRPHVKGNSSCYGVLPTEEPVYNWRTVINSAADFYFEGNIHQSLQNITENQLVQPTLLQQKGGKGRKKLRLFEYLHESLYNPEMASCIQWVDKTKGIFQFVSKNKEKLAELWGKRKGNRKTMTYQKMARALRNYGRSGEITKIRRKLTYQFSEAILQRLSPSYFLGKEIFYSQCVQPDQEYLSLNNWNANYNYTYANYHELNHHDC
# Summary of the method: as §1
# ELF4 = ELF4 (Homo sapiens, UniProt Q99607 1-663); conditions: protein: recombinant; tags: N-terminal GST; dsDNA, one strand shown
# Summary of the method: as §1
# ELK4 = molecular target: T3, ELK4 (Homo sapiens, UniProt P28324-2 1-405); conditions: protein: recombinant; tags: N-terminal GST; dsDNA, one strand shown
# T3 sequence: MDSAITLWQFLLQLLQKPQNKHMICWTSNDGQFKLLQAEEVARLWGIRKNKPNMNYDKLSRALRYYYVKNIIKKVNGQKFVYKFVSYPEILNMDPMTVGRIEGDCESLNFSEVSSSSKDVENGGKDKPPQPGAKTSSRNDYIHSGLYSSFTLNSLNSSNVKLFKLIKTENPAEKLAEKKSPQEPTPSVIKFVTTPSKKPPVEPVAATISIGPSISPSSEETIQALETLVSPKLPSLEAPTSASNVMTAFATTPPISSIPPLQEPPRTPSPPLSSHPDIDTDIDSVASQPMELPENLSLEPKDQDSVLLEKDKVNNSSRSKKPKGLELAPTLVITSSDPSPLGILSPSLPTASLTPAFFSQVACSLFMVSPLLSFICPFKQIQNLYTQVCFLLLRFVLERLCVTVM
# Summary of the method: as §1
# ETV2 = molecular target: T4, ETV2 (Homo sapiens, UniProt O00321 1-342); conditions: protein: recombinant; tags: N-terminal GST; dsDNA, one strand shown
# T4 sequence: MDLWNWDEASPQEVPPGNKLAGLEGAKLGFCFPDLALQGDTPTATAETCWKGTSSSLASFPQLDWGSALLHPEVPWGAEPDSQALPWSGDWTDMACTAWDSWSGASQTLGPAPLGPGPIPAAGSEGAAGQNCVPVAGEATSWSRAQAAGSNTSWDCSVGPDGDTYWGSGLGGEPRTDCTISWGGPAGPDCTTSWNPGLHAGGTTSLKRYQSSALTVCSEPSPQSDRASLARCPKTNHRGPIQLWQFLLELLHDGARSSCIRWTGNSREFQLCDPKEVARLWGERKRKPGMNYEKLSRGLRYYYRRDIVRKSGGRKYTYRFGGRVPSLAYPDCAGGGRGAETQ
# Summary of the method: as §1
# ELF3 = molecular target: T5, ELF3 (Homo sapiens, UniProt P78545 1-371); conditions: protein: recombinant; tags: N-terminal GST; dsDNA, one strand shown
# T5 sequence: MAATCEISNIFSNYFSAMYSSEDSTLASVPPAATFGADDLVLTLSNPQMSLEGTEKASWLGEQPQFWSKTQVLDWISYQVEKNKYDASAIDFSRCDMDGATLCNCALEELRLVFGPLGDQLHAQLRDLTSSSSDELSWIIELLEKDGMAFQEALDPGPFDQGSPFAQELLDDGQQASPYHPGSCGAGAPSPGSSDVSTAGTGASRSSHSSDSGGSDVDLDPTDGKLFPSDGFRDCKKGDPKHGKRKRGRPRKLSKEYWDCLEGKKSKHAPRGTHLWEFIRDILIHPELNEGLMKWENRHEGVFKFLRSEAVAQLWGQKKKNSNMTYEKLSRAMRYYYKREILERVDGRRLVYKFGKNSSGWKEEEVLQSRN
# Summary of the method: as §1
# CRX = CRX (Homo sapiens, UniProt O43186 1-299); conditions: protein: recombinant; tags: N-terminal GST; dsDNA, one strand shown
# Summary of the method: as §1
# ETV1 = ETV1 (Homo sapiens, UniProt P50549 1-477); conditions: protein: recombinant; tags: N-terminal GST; dsDNA, one strand shown
# Summary of the method: as §1
# ERF = molecular target: T6, ERF (Homo sapiens, UniProt P50548 1-548); conditions: protein: recombinant; tags: N-terminal GST; dsDNA, one strand shown
# T6 sequence: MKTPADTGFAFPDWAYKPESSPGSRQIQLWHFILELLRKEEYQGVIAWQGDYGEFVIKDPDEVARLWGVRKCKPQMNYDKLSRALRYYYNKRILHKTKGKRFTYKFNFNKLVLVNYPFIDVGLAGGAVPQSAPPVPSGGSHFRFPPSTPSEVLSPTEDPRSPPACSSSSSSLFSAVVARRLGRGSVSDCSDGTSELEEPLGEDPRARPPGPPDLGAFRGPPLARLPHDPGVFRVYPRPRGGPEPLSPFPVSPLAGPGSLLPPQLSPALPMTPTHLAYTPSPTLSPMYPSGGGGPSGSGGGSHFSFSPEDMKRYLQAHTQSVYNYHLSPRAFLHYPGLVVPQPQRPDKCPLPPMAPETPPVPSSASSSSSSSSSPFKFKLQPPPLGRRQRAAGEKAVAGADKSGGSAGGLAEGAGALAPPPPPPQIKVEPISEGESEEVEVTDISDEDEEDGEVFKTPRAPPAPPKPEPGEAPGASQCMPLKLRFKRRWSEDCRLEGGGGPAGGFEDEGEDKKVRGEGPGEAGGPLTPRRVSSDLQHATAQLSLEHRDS
# Summary of the method: as §1
# ETV3L = molecular target: T7, ETV3L (Homo sapiens, UniProt Q6ZN32 1-361); conditions: protein: recombinant; tags: N-terminal GST; dsDNA, one strand shown
# T7 sequence: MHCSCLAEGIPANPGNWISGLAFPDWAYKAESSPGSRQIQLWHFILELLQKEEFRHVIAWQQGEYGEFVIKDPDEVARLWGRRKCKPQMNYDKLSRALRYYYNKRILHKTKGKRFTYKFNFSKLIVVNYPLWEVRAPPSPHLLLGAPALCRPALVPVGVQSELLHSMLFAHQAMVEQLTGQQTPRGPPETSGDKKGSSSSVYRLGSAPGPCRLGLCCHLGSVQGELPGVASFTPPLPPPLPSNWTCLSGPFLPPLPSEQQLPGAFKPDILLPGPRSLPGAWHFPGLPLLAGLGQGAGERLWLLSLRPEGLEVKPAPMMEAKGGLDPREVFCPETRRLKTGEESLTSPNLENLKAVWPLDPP
# Summary of the method: as §1
# ETS2 = molecular target: T8, ETS2 (Homo sapiens, UniProt P15036 1-469); conditions: protein: recombinant; tags: N-terminal GST; dsDNA, one strand shown
# T8 sequence: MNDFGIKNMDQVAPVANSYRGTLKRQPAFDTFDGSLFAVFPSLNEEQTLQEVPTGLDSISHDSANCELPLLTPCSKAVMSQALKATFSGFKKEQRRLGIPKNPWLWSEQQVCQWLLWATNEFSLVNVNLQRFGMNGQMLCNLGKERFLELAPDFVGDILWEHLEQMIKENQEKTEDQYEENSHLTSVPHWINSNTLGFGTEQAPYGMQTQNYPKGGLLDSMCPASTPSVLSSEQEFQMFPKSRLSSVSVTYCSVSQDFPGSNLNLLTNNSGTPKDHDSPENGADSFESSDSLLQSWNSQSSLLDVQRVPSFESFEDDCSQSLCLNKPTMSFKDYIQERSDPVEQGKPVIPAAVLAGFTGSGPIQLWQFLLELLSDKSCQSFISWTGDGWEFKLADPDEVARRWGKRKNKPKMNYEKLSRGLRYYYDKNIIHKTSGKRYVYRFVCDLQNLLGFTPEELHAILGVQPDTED
# Summary of the method: as §1
# SPDEF = molecular target: T9, SPDEF (Homo sapiens, UniProt O95238 1-335); conditions: protein: recombinant; tags: N-terminal GST; dsDNA, one strand shown
# T9 sequence: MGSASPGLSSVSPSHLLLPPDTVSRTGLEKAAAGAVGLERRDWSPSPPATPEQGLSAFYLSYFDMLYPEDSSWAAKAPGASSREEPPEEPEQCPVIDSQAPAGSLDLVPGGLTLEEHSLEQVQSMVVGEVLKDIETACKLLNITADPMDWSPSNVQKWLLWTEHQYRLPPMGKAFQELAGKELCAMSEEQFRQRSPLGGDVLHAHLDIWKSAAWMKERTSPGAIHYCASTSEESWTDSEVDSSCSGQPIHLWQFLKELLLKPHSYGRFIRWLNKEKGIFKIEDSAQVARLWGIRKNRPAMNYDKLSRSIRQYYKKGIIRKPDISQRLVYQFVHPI
# Summary of the method: as §1
# ETV7 = molecular target: T10, ETV7 (Homo sapiens, UniProt Q9Y603 1-341); conditions: protein: recombinant; tags: N-terminal GST; dsDNA, one strand shown
# T10 sequence: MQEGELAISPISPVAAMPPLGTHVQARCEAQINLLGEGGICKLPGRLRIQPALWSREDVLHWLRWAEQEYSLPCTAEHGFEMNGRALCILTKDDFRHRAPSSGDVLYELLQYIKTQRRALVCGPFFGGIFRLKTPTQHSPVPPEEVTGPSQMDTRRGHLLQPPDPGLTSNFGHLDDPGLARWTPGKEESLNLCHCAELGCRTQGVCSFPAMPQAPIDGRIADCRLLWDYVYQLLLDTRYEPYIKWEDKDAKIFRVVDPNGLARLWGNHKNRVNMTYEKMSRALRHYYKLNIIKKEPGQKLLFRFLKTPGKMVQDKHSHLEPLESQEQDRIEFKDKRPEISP
# Summary of the method: as §1
# ELF5 = molecular target: T11, ELF5 (Homo sapiens, UniProt Q9UKW6-2 1-255); conditions: protein: recombinant; tags: N-terminal GST; dsDNA, one strand shown
# T11 sequence: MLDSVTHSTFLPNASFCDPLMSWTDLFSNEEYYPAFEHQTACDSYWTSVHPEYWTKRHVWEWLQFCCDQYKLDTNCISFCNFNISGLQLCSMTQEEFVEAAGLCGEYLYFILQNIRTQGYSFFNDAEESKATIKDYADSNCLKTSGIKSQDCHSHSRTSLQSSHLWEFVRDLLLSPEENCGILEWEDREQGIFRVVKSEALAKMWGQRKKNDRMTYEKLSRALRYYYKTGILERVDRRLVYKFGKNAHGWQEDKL
# Summary of the method: as §1
# ETV3 = molecular target: T12, ETV3 (Homo sapiens, UniProt P41162-2 1-143); conditions: protein: recombinant; tags: N-terminal GST; dsDNA, one strand shown
# T12 sequence: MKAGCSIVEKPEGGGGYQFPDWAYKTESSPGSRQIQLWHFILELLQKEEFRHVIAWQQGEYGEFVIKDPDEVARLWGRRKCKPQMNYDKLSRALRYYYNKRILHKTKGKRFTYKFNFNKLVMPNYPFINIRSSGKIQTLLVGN
# Summary of the method: as §1
# ETV6 = ETV6 (Homo sapiens, UniProt P41212 1-452); conditions: protein: recombinant; tags: N-terminal GST; dsDNA, one strand shown
# Summary of the method: as §1
# Sequence of HSF1 (Q00613 whole entry): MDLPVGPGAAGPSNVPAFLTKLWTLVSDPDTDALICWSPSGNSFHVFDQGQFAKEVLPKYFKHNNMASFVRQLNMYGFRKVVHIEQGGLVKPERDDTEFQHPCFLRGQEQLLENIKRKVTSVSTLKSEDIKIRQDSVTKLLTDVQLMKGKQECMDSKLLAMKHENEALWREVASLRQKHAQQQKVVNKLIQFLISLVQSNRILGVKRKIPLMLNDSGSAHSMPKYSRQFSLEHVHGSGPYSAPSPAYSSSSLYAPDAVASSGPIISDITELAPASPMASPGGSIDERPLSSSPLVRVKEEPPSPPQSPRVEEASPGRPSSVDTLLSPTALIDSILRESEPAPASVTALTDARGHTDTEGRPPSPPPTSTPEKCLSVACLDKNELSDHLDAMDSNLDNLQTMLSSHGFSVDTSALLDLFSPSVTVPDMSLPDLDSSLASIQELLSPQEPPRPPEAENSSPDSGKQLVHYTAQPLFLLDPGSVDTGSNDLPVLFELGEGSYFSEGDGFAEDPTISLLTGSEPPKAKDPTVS
# Sequence of ETV1 (P50549 whole entry): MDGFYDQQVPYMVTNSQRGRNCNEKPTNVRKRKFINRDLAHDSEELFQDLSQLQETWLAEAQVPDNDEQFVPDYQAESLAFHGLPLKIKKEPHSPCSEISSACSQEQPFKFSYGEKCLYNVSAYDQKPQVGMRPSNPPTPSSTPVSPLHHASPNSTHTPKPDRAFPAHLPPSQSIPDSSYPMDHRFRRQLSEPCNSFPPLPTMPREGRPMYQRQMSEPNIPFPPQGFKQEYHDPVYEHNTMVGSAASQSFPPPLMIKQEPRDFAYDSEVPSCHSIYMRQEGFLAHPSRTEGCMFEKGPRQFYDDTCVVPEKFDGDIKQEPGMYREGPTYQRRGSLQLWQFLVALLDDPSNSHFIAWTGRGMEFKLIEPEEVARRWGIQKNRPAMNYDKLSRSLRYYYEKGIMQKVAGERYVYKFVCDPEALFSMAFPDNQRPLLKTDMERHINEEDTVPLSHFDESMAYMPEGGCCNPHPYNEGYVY
# Sequence of ETV5 (P41161 whole entry): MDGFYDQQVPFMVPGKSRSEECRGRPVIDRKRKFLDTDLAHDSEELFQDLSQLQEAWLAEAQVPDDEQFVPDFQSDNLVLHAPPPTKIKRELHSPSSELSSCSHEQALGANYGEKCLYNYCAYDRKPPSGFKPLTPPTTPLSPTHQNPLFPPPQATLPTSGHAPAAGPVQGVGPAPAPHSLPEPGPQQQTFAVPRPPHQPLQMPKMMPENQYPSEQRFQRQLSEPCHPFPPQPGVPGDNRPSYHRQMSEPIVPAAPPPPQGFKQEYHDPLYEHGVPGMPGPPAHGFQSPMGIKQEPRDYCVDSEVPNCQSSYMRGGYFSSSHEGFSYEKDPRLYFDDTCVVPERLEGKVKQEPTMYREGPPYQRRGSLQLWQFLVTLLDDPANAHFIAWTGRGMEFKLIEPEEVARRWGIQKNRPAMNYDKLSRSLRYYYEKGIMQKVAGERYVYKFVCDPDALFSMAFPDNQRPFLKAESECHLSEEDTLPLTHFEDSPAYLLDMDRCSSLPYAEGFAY
# Sequence of ELF4 (Q99607 whole entry): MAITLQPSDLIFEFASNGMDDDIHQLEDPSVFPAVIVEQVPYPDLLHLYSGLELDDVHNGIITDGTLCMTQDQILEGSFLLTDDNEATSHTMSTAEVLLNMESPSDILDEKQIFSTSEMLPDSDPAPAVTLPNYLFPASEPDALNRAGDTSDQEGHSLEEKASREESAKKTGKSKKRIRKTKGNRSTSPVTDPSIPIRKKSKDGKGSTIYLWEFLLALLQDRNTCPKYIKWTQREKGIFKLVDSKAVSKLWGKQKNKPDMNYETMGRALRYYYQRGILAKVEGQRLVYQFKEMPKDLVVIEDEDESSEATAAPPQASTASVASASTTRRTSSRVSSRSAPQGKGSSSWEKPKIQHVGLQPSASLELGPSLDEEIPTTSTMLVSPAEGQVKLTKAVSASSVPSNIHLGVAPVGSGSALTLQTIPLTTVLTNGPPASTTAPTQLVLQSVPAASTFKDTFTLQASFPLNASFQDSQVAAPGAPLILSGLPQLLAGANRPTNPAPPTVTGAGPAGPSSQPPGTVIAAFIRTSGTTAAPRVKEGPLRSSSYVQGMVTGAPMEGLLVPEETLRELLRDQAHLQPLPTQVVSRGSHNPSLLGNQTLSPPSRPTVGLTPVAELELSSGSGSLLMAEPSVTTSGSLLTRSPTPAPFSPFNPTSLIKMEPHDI
# Sequence of CRX (O43186 whole entry): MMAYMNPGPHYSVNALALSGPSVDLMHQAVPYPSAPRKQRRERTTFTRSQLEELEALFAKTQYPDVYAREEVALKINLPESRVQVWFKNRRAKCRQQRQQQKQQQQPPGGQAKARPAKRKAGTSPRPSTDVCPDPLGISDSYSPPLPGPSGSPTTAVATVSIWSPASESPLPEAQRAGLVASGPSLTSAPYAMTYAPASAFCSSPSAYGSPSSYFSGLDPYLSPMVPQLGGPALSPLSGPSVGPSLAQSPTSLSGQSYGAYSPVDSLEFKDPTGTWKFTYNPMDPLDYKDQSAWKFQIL
# Sequence of ETV6 (P41212 whole entry): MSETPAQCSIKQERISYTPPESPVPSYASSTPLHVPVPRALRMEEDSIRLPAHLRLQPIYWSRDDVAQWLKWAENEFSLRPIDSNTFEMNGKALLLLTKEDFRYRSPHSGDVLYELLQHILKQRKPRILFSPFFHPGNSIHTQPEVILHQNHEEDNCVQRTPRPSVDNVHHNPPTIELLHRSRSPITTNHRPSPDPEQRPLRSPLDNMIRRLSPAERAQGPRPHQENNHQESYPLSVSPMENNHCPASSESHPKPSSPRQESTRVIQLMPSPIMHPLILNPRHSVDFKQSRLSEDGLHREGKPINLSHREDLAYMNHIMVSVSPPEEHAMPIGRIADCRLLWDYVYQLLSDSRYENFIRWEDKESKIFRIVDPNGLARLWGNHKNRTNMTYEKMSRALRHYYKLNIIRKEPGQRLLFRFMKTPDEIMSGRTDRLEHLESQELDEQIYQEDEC
sequence,measurement,setting,value
TACTTG,binding signal,FEV,"1.22 fold enrichment (6-mer frequency, TF over GST control)"
same,binding signal,ETV5,"1.26 fold enrichment (6-mer frequency, TF over GST control)"
same,binding signal,HSF1,"1.26 fold enrichment (6-mer frequency, TF over GST control)"
same,binding signal,SPIC,"1.35 fold enrichment (6-mer frequency, TF over GST control)"
same,binding signal,ELF4,"1.39 fold enrichment (6-mer frequency, TF over GST control)"
same,binding signal,ELK4,"1.38 fold enrichment (6-mer frequency, TF over GST control)"
same,binding signal,ETV2,"1.46 fold enrichment (6-mer frequency, TF over GST control)"
same,binding signal,ELF3,"1.54 fold enrichment (6-mer frequency, TF over GST control)"
same,binding signal,CRX,"1.5 fold enrichment (6-mer frequency, TF over GST control)"
same,binding signal,ETV1,"1.54 fold enrichment (6-mer frequency, TF over GST control)"
same,binding signal,ERF,"1.39 fold enrichment (6-mer frequency, TF over GST control)"
same,binding signal,ETV3L,"1.45 fold enrichment (6-mer frequency, TF over GST control)"
same,binding signal,ETS2,"1.24 fold enrichment (6-mer frequency, TF over GST control)"
same,binding signal,SPDEF,"1.21 fold enrichment (6-mer frequency, TF over GST control)"
same,binding signal,ETV7,"1.34 fold enrichment (6-mer frequency, TF over GST control)"
same,binding signal,ELF5,"1.35 fold enrichment (6-mer frequency, TF over GST control)"
same,binding signal,ETV3,"1.34 fold enrichment (6-mer frequency, TF over GST control)"
same,binding signal,ETV6,"1.24 fold enrichment (6-mer frequency, TF over GST control)"
